Screening data deposited in PubChem BioAssay by Sanford-Burnham Center for Chemical Genomics.
KKLEB cytotox – cytotoxicity in KKLEB CF airway cells, primary screen, cytotoxicity control for CF NF-kB inhibitor project, cell-based, uHTS, fluorescence assay plates. KKLEB CF airway cells viability, ATPlite luminescence, overnight; active compounds read low; cells stimulated with P. aeruginosa culture filtrate. activity change (cytotoxicity), % at 5 µM. 360,000 tested, 0.36% active. AID 602141, 2011;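 active means corrected activity change at or below -50% at 5 µM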
TROY signal inh – inhibitors of TROY-driven NF-kB signaling, primary screen, Q293 LMP1-TROYcd cells, NF-kB luciferase, uHTS. Q293 LMP1-TROYcd NF-kB luciferase reporter, 4 h. inhibition, % at 10 µM. 360,000 tested, 0.98% active;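 active means compounds whose plate-normalised and pattern-corrected inhibition of the luciferase reporter signal at the single screening dose is 50% or more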
TWEAK-Fn14 inh – inhibitors of TWEAK-Fn14 signaling, primary screen, luciferase reporter cells, uHTS; AID 1159606, 2016; inhibition, % at 10 µM; TWEAK-stimulated Fn14 reporter cells, luciferase luminescence, 8 h; 360,000 tested, 2% active; in the data active means inhibition above about 50%
HIF-2a block – HIF-2a reporter inhibitors, primary screen, luminescence, 786-0 RCC cells. 786-0 RCC cells HIF-2a reporter, luciferase luminescence, overnight. inhibition, % at 18.8 µM. 360,000 tested, 0.72% active. AID 624352, 2012;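 active means inhibition of the luminescence signal of 40% or more relative to plate controls, in a single-dose primary screen at 18.75 µM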
CF NFkB block – inhibitors of PAF-induced NF-kB signaling, primary screen, cell-based, GFP fluorescence, uHTS. 360,000 tested, 0.86% active. AID 588850, 2011. inhibition, % at 5 µM. KKLEB NF-kB-GFP reporter, GFP fluorescence overnight;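 active means at least 50% inhibition at 5 µM, scaled per plate between neutral and stimulator controls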;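 further: PAF is a Pseudomonas aeruginosa culture filtrate used as stimulus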
Peg3 promoter – Peg3 promoter-driven luciferase inhibitors, primary screen, cell-based, HeLa, luciferase luminescence; HeLa PEG-Prom luciferase reporter, overnight; inhibition, % at 20 µM; 360,000 tested, 1.7% active;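 active means inhibition of at least 50% at 20 µM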
A number is an active result; n = inactive; x = no result given. An excerpt weighted towards active compounds, which were near 4% of everything screened.

SMILES	KKLEB cytotox	TROY signal inh	TWEAK-Fn14 inh	HIF-2a block	CF NFkB block	Peg3 promoter
Cc1noc2ncnc(Oc3cc(Cl)ccc3Cl)c12	n	n	n	n	n	94
COc1ccc(C(=O)Nn2c(SCc3ccc([N+](=O)[O-])cc3)nc3ccccc3c2=O)cc1	n	76.1	72.6	n	n	n
CCc1cccc2c(C(=O)CSc3nnc(C4CC4)o3)c[nH]c12	n	n	n	n	n	n
Cc1ccn2c(c1)nc(=S)n2C(=O)c1ccccc1	-51.2	74.2	98.4	47.9	n	n
CCOc1ccc2nc(Nc3nc(CSc4nnnn4-c4ccccc4)cc(=O)[nH]3)nc(C)c2c1	n	n	n	n	n	n
CCOC(=O)c1c(C)[nH]c(C(=O)COC(=O)CCSc2ccccc2)c1C	n	n	n	n	n	n
O=C(NC1CCCC1)C(c1ccccc1)n1c(Cc2cc(F)cc(F)c2)nc2ccccc21 (centres undefined)	x	x	x	n	x	x
N#Cc1cccc(NC(=O)CNc2cc(S(=O)(=O)N3CCOCC3)ccc2N2CCCC2)c1	n	n	n	n	n	n
C[C@]12CC[C@@H]3c4cc(O)c(O)cc4CC[C@H]3[C@@H]1CC[C@@H]2O	n	n	n	n	55	n
CC(C)NC(=O)C1(C)CSCC(=O)N1C1CC1 (centres undefined)	x	x	x	n	x	x
Cc1cccc(N2C(=O)C(Oc3ccc(Cl)cc3Cl)C2C=O)c1C (centres undefined)	n	n	n	n	n	69
Cc1cc2c(cc1S(=O)(=O)CCC(=O)N1CC(C)CC(C)C1)OCC(=O)N2 (centres undefined)	n	n	n	n	n	n
Cc1c(CCOC(=O)C23CC4CC(CC(C4)C2)C3)sc[n+]1Cc1ccccc1	n	n	n	n	n	n
CCOc1cc(OCC)cc(C(=O)N2CCC[C@H]2C(=O)N2CCC[C@H]2C(=O)N[C@@H](C)c2ccccc2)c1	x	n	n	n	x	x
O=C(OCC(O)C(O)C(O)C(SCc1ccccc1)SCc1ccccc1)c1ccccc1 (centres undefined)	n	n	n	n	n	n
Cc1ccc(-c2nc(-c3ccncc3)no2)c(Cl)c1	n	n	68.7	n	n	n
CCOC(=O)c1c(C)[nH]c(/C(C)=N/O)c1C	n	n	n	n	n	n
COc1ccc2oc(C(=O)N3CCc4ccccc43)c(C)c2c1	-54.8	63.1	73.0	n	n	n
O=C(NCC(=O)N(c1ccc(F)cc1)C(C(=O)NC1CCCCC1)c1cccnc1)c1ccco1 (centres undefined)	n	n	n	n	n	n
COc1ccc(Cl)c(-c2cc(C(=O)Nc3ccc(C)c(NS(C)(=O)=O)c3)[nH]n2)c1	n	n	n	n	n	n
O=C(COC(=O)c1ccccc1F)Nc1ccc2c(c1)OCCO2	n	n	n	n	n	n
O=C(Nc1ccc(OC(F)F)cc1)Nc1cccc(C(F)(F)F)c1	-52.3	n	58.6	n	63.1	n
C[C@H]1[C@H](C)CC[C@]2(C(=O)O)CC[C@]3(C)C(=CC[C@@H]4[C@@]5(C)C[C@@H](O)[C@H](O)C(C)(C)[C@@H]5CC[C@]43C)[C@H]12	n	n	n	n	n	n
O=C(NCc1ccccc1)C(C1CC1)n1c(=O)c(-c2cc3ccccc3[nH]2)nc2ccccc21 (centres undefined)	x	x	x	n	x	x
CCN(CC)CCNCC(=O)N1c2ccccc2CCc2ccc(NC(=O)OC)cc21	n	n	105	n	n	n
SMILES	KKLEB cytotox	TROY signal inh	TWEAK-Fn14 inh	HIF-2a block	CF NFkB block	Peg3 promoter
Cc1ccc(C(=O)Nc2ccc(Nc3ccccc3)cc2)c(Cl)c1	n	n	n	n	n	n
O=C(Oc1c(Cl)cc(Cl)c2cccnc12)c1ccco1	n	58	86	n	n	56
CC(C)c1ccc(NC(=O)Nc2nc(C(N)c3ccccc3Cl)cs2)cc1 (centres undefined)	n	n	n	n	n	87.5
CN(C)c1ccc(CC(=O)N2CCCC(c3cc(C(=O)Nc4ccc5c(c4)OCO5)no3)C2)cc1 (centres undefined)	n	n	n	n	n	n
Cc1c(/C=N/NC(=O)CNc2ccccc2)c2ccccn2c1C(=O)c1ccncc1	n	n	61.8	n	n	n
CCCOc1ccc(/C=N/Nc2ccccc2[N+](=O)[O-])c(O)c1	n	90.5	98.2	n	n	n
N#C/C(=N\Nc1ccc(Cl)cc1)C(N)=S	n	64.1	59.7	n	60.8	n
CC(C)CC(N)c1csc(NC(=O)Nc2ccccc2-c2ccccc2)n1 (centres undefined)	n	n	n	n	n	103.7
CC1(C)CC[C@]2(C(=O)O)CC[C@]3(C)C(=CCC4[C@]56CC[C@@](O)(OC5)C(C)(C)C6CC[C@]43C)C2C1 (some centres undefined)	n	65.2	n	n	n	n
CSc1ccc(S(=O)(=O)N2CCC(C(=O)NCCCn3ccnc3)CC2)cc1	n	n	83	n	n	n
Cn1c(=O)c2[nH]c(CCCCc3nc4ccccc4[nH]3)nc2n(C)c1=O	n	n	n	n	n	n
COCCN(C(=O)C1CCCC1)c1c(N)n(Cc2ccccc2)c(=O)[nH]c1=O	n	n	n	n	n	n
Cc1ccccc1NC(=O)c1ccc(NS(=O)(=O)c2cc(C(C)(C)C)cc(C)c2C)cc1	n	n	52	n	n	n
Cc1nc2ccccc2c(N)c1C(=O)/C=C/c1ccccc1	n	n	n	n	n	72
CCNC(=S)NNC(=O)Cn1c(=O)c2c(ncn2CCOC)n(Cc2ccccc2)c1=O	n	n	93	n	n	n
COc1ccc(-c2nc3ccc(C)cn3c2CC2CCCCC2)cc1OC	n	n	n	n	n	n
O=C(CN1C(=O)NC2(CCOc3ccccc32)C1=O)c1ccc(Br)cc1 (centres undefined)	n	n	n	n	n	n
Cc1ccc(N(C(=O)Cn2nnc(-c3ccc(C)o3)n2)C(C(=O)NC2CCCC2)c2ccncc2)cc1 (centres undefined)	n	n	55.9	n	n	n
Cc1cccc(/N=C/c2c(O)[nH]c3ccccc23)n1	n	n	n	n	n	n
CCOC(=O)N=S(N)(=O)c1ccccc1 (centres undefined)	n	n	n	n	n	n
CCN1C(=O)N(CC)c2cccc3cccc1c23	n	n	91.5	n	n	n
Cc1cc(-c2ccc(C)c(S(=O)(=O)NCc3cccc(Br)c3)c2)on1	n	n	n	n	n	n
O=C(N/N=C\c1ccc([N+](=O)[O-])s1)c1cncc(Br)c1	n	n	53	n	n	63
Cc1ccc(Nc2nc(Cl)nc(N(C)C#N)n2)cc1	n	n	90	n	n	n
O=[N+]([O-])c1ccc(Sc2ccc(F)cc2)nc1	n	n	n	n	n	n
O=[N+]([O-])c1ccc(N/N=C\c2cccn2-c2ccccc2)nc1	n	n	52	n	n	n
